Test results reported in PubChem BioAssay AID1259336 (Sattelle Laboratory, UCL Respiratory, Division of Medicine, …, 2017).
Activity calls are given as the source filed them. Rule as the data show it: active = log2 fold change growth below about -1.8; inactive = the rest.

test: C. elegans growth inhibition, whole organism, log2 fold change (AID 1259336); conditions: anthelmintic screen, hits give low values;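 also: growth scored by imaging after five days at 20 °C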

| SMILES | log2 fold change growth |
| --- | --- |
| COc1ccc(OC)c(NCc2ccc3nc(N)nc(N)c3c2Cl)c1 | 0.162 (inactive) |
| O=C(Cn1ccnc1[N+](=O)[O-])NCc1ccccc1 | 0.415 (inactive) |
| COc1cccc(OC)c1C(=O)Nc1ccc(Cl)c(-c2nc3ccccc3s2)c1 | -0.202 (inactive) |
| O=C(Nc1ccccc1-c1nc2c(C(=O)O)cccc2o1)c1ccccc1 | -0.0236 (inactive) |
| O=C(Nc1nc(-c2ccccn2)cs1)C1CC1c1ccccc1F (centres undefined) | -2.09 (active) |
| O=C(Nc1c(O)cccc1-c1nc2c(C(=O)O)cccc2o1)c1cc(-c2ccccc2)on1 | -0.772 (inactive) |
| CNC(=O)CNc1nc(-c2ccccn2)nc2scc(-c3ccccc3)c12 | 0.152 (inactive) |
| CCc1cc(=O)n(C)c(S[C@@H](C)C(=O)Nc2ccc(F)cc2)n1 | -0.417 (inactive) |
| Clc1ccc(Cl)c(CO[C@H]2CCCC[C@@H]2n2ccnc2)c1 | 0.0539 (inactive) |
